# Measurements: PubChem BioAssay
# Active and inactive are the calls of the source. Rule as the data show it, unless noted: active = inhibition above about 80%; inactive = the rest.
# How the values were obtained:
# [1] = growth inhibition, single agent or in combination, cell-based, chromothripsis tumors, cisplatin or BGB combos (AID 1671449); conditions: LFS_MB_P medulloblastoma cells;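 also: cells exposed for 96 hours; 0% = vehicle DMSO and 100% = killing by high DMSO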
# [2] = growth inhibition, single agent and combos, cell-based, chromothripsis tumors, cisplatin or BGB combos (AID 1671450); conditions: HDN33 neuroblastoma cells, stronger effect = higher value;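 also: cells exposed to compound for four days; 0% = vehicle DMSO and 100% = cell killing by high DMSO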
# [3] = growth inhibition, single agents and combos, ICB984, cell-based, cisplatin or BGB combos, synergistic combos for chromothripsis tumors (AID 1671451; call rule not given here;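 also: cells exposed for 96 hours before readout; 0% = vehicle DMSO and 100% = killing by high DMSO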); conditions: ICB984 medulloblastoma cells, drug combinations, stronger effect = higher value
# [4] = growth inhibition, single agents and combos, LFS_MB_1R, cell-based, cisplatin or BGB combos, synergistic combos for chromothripsis tumors (AID 1671452); conditions: LFS_MB_1R medulloblastoma cells, stronger effect = higher value;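 also: cells exposed for 96 hours before readout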
# [5] = growth inhibition, single agents and combos, HTB85, cell-based, BGB or cisplatin IC20 combos, synergistic combos for chromothripsis tumors (AID 1671453); conditions: HTB85 osteosarcoma cells, drug combinations, stronger effect = higher value;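 also: cells exposed for 96 hours before readout; 0% = vehicle DMSO and 100% = high DMSO killing control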
# [6] = growth inhibition, single agents and combos, CRL2098, cell-based, BGB or cisplatin IC20 combos, synergistic combos for chromothripsis tumors (AID 1671454); conditions: CRL2098 osteosarcoma cells, drug combinations, stronger effect = higher value;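 also: cells exposed for 96 h before readout; 0% = vehicle DMSO and 100% = killing by high DMSO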
# [7] = growth inhibition, single agents and combos, HD-MB03, cell-based, BGB or cisplatin IC20 combos, synergistic combos for chromothripsis tumors (AID 1671455; in the data active = inhibition above about 83%;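 also: 0% = vehicle DMSO and 100% = high DMSO as cytotoxic control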); conditions: HD-MB03 medulloblastoma cells, stronger effect = higher value
# [8] = growth inhibition, single agents and combos, UWB1.289, cell-based, BGB or cisplatin combos, synergistic combos for chromothripsis tumors (AID 1671456); conditions: UWB1.289 ovarian carcinoma cells, stronger effect = higher value;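 also: cells exposed to compound for four days; 0% = vehicle DMSO and 100% = killing by high DMSO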
# [9] = growth inhibition, single agents and combos, LFS_MB_2R, cell-based, cisplatin combos, synergistic combos for chromothripsis tumors (AID 1671457); conditions: LFS_MB_2R medulloblastoma cells, stronger effect = higher value;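 also: cells exposed to compound for four days before readout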
# [10] = growth inhibition, MDA-MB-436, cell-based, BGB or cisplatin combos, synergistic combos for chromothripsis tumors (AID 1671458; call rule not given here;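 also: cells exposed for 96 hours; 0% = vehicle DMSO and 100% = killing by high DMSO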); conditions: MDA-MB-436 breast carcinoma growth inhibition, drug combinations, stronger effect = higher value
# [11] = UWB1.289_BRCA1 ovarian cancer growth, cell-based, BGB or cisplatin combinations (AID 1671459); conditions: UWB1.289 BRCA1 ovarian carcinoma, drug combinations, stronger effect = higher value
# [12] = drug combination toxicity in non-malignant astrocytes – cell-based, BGB or cisplatin IC20 combos, cytotoxicity control for chromothriptic childhood tumor combination screen (AID 1671460); conditions: Human astrocytes, viability inhibition, drug combinations, at 0.5 µM, stronger effect = higher value;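 also: cells exposed to compounds for 96 hours before viability readout; 0% = vehicle and 100% = killing control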
# [13] = BT084 cell growth, single and combined drugs, ICGC_MB145, cisplatin and BGB IC40 combos (AID 1671461); conditions: BT084 medulloblastoma cells, drug combinations, stronger effect = higher value;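 also: cells exposed to drugs for 96 hours; 0% = vehicle DMSO and 100% = high DMSO full killing control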
# [14] = RCMB18 cell growth, single agent and combined, cisplatin and BGB IC40 combos (AID 1671462); conditions: RCMB18 medulloblastoma cells, stronger effect = higher value;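 also: cells exposed to compound for four days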
# [15] = CRL1545 cell growth, single agent and combined, cisplatin and BGB IC20 combos (AID 1671464); conditions: CRL1545 osteosarcoma cells, stronger effect = higher value;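 also: cells exposed to compound for 96 hours before readout; 0% = vehicle DMSO and 100% = high DMSO killing control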
# [16] = galactose survival enhancers in mitochondrial complex I cybrids – cell-based, galactose medium, ATP luminescence, primary screen (AID 1645843;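 active = z-score of at least 1.8 in each of two replicates, scored against plate mean and spread of sample wells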;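 also: positive z means more ATP and so rescue of galactose-driven cybrid death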); conditions: complex I mutant cybrid cells, 72 h, stronger effect = higher value
# [17] = measured here: combination with BGB IC40, at 0.05 µM
# [18] = measured here: with BGB IC20 combination, at 0.5 µM
# [19] = measured here: with cisplatin IC20 combination, at 0.5 µM
# [20] = measured here: combination with cisplatin, at 0.5 µM
# [21] = measured here: combination with cisplatin, at 5 µM
smiles,measurement,setting,value
CON=C1CN(c2nc3c(cc2F)c(=O)c(C(=O)O)cn3C2CC2)CC1CN (stereo not given),inhibition,"[1]; at 0.5 µM, stronger effect = higher value",-25.3% (inactive)
same,inhibition,"[1]; measured here: combination with BGB IC20, at 0.005 µM",-14.3%
same,inhibition,"[1]; measured here: combination with BGB IC40, at 0.005 µM",-29%
same,inhibition,[1]; [17],-34.5%
same,inhibition,"[1]; measured here: combination with cisplatin, at 0.5 µM, stronger effect = higher value",-40.3%
same,inhibition,"[1]; measured here: combination with cisplatin, at 5 µM, stronger effect = higher value",-32.3%
same,inhibition,"[2]; BGB combo, at 5 µM",-16.7%
same,inhibition,[2]; at 0.5 µM,7.67% (inactive)
same,inhibition,"[2]; cisplatin combo, at 5 µM",-7.53%
same,inhibition,[2]; [18],8.62%
same,inhibition,[2]; [19],24.5%
same,inhibition,"[2]; single agent, at 5 µM",-10.6%
same,inhibition,"[3]; BGB IC20 combo, at 0.005 µM",-9.19%
same,inhibition,"[3]; BGB IC40 combo, at 0.005 µM",-11.5%
same,inhibition,"[3]; BGB IC40 combo, at 0.05 µM",-24.2%
same,inhibition,[3]; at 0.5 µM,-23.7% (inactive)
same,inhibition,"[3]; cisplatin combo, at 0.05 µM",-30.6%
same,inhibition,"[3]; cisplatin combo, at 0.5 µM",-28.8%
same,inhibition,"[3]; cisplatin combo, at 5 µM",-12.6%
same,inhibition,"[3]; measured here: 5 uM single agent, at 5 µM",-12.7%
same,inhibition,[4]; at 0.5 µM,-19.1% (inactive)
same,inhibition,[4]; [17],-15.4%
same,inhibition,[4]; [20],-33.2%
same,inhibition,[4]; [21],-30.4%
same,inhibition,[5]; at 0.5 µM,5.68% (inactive)
same,inhibition,"[5]; measured here: with BGB IC20, at 0.5 µM",30.9%
same,inhibition,"[5]; measured here: with BGB IC20, at 5 µM",13.1%
same,inhibition,"[5]; measured here: with cisplatin IC20, at 0.5 µM",-15.5%
same,inhibition,"[5]; measured here: with cisplatin IC20, at 5 µM",2.1%
same,inhibition,"[5]; single agent, at 5 µM",3.62%
same,inhibition,[6]; at 0.5 µM,-6.34% (inactive)
same,inhibition,"[6]; measured here: combination with BGB at IC20, at 0.5 µM",-22.3%
same,inhibition,"[6]; measured here: combination with cisplatin at IC20, at 0.5 µM",10.2%
same,inhibition,[7]; at 0.5 µM,-12.3% (inactive)
same,inhibition,"[7]; measured here: combo with BGB at IC20, at 0.5 µM",-16.7%
same,inhibition,"[7]; measured here: combo with cisplatin at IC20, at 0.5 µM",-12.2%
same,inhibition,[8]; at 0.5 µM,-4.81% (inactive)
same,inhibition,"[8]; measured here: inhibition with BGB combination, at 0.05 µM",-8.23%
same,inhibition,"[8]; measured here: inhibition with cisplatin combination, at 0.05 µM",-6.42%
same,inhibition,[9]; at 0.5 µM,-15.8% (inactive)
same,inhibition,[9]; [20],-15.1%
same,inhibition,[9]; [21],-25.5%
same,inhibition,[10]; at 0.5 µM,-11.3% (inactive)
same,inhibition,"[10]; measured here: BGB combination, at 0.5 µM",-3.57%
same,inhibition,"[10]; measured here: BGB combination, at 5 µM",-21.3%
same,inhibition,"[10]; measured here: cisplatin combination, at 0.5 µM",-27.7%
same,inhibition,"[10]; measured here: cisplatin combination, at 5 µM",-9.24%
same,inhibition,"[11]; BGB combination, concentration series, at 5 µM",-28.4%
same,inhibition,[11]; at 0.5 µM,-4.07% (inactive)
same,inhibition,"[11]; cisplatin combination, concentration series, at 5 µM",-3.27%
same,inhibition,[12],0.97% (inactive)
same,inhibition,[12]; measured here: combo with BGB IC20,7.71%
same,inhibition,[12]; measured here: combo with cisplatin IC20,2.88%
same,inhibition,[13]; at 0.5 µM,-10.5% (inactive)
same,inhibition,"[13]; cisplatin combination, at 0.5 µM",-2.65%
same,inhibition,"[13]; cisplatin combination, at 5 µM",-140%
same,inhibition,"[13]; measured here: BGB IC40 combination 0.05 uM, at 0.05 µM",-26.9%
same,inhibition,"[13]; single agent, at 5 µM",-46.4%
same,inhibition,[14]; at 0.5 µM,-9.98% (inactive)
same,inhibition,"[14]; cisplatin combo, at 5 µM",24.4%
same,inhibition,"[14]; measured here: BGB IC40 combination, at 0.05 µM",-6.9%
same,inhibition,[14]; [20],6.35%
same,inhibition,"[14]; single agent, at 5 µM",-19.4%
same,inhibition,[15]; at 0.5 µM,-0.16% (inactive)
same,inhibition,[15]; [18],-14.3%
same,inhibition,[15]; [19],5.39%
same,inhibition,"[15]; single agent, at 0.05 µM",4.29%
same,inhibition,"[15]; single agent, at 5 µM",16.8%
O=C(C1CCCCCC1)N1CCC(n2cc(C3CCCCC3)nn2)CC1,z-score,[16],2.69 (active)
NCCCNC1CCN(c2ccc(-c3cccc(F)c3)cc2)CC1,z-score,[16],-1.31 (inactive)
